Screening data: PubChem, National Center for Advancing Translational Sciences (NCATS)
NTMT1 inhibitor – NTMT1 methyltransferase inhibition. Q9BV86. NTMT1 MTase-Glo SAH luminescence, purified enzyme. Potency, µM (titrated, usually from 114 µM), actives largely listed as inhibitors. actives 2.5% (n = 59,000). AID 1645870; note: nearly all actives have a fitted effect of over 65% in size
Target sequence (Q9BV86 whole entry, looked up): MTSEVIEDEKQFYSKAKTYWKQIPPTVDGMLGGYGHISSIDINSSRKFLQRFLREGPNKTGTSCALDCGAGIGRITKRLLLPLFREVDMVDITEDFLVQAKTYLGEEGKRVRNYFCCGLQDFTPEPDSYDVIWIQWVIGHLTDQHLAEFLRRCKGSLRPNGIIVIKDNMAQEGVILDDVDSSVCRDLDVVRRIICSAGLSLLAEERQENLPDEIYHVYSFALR
p53null 32C kill – selectivity test: cytotoxicity in p53 null cells, permissive temperature | Potency, µM (series often up to 46.1 µM), usual class: cytotoxic | actives 0.62% (n = 55,000) | H1299-neo p53 null cells, ATP luminescence, 24 h, 32C; note: nearly all actives have a fitted effect of over 55% in size
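We seeded p53-null H1299-neo cells, incubated them overnight at 37C, and added compounds across a range up to 46 uM. After 24 hours at 32C, ATP reagent was applied for 20 min at room temperature and luminescence recorded.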
OvCa metastasis – ovarian cancer metastasis inhibition, 3D TME model; SKOV3ip1-GFP adhesion/invasion on 3D omental model, fluorescence; Potency, µM (doses to about 45.8 µM), actives largely listed as inhibitors; actives 0.1% (n = 46,000); note: nearly all actives have a fitted effect of over 65% in size
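qHTS, 4-pt dose (0.36-46 umol/L); SKOV3ip1-GFP, 1,200 cells/well, no FBS; primary omental fibroblast/mesothelial co-culture 48 h pre-grown; 2 h RT + 16 h 37 C; PBS wash, 4% PFA; GFP count 488/509 nm.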
p53null 39C kill – p53 null cell cytotoxicity, nonpermissive temperature; H1299 p53-null (neo) cells, 39C, ATPlite viability, 24 h; Potency, µM (highest dose often 46.1 µM), actives largely listed as cytotoxic; actives 0.97% (n = 55,000); AID 904; note: nearly all actives have a fitted effect of over 50% in size
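H1299 lung cancer cells, p53-null (H1299-neo) or expressing p53 A138V (H1299-p53A138V), were plated overnight at 37C, then exposed to compounds at up to 46 uM for 24 hr at 39C. Viability was read by ATP-based luminescence.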
DYRK1A inh-1 – inhibitors of human DYRK1A kinase. shares compounds with NTMT1 inhibitor. AID 2705. recombinant DYRK1A, Kinase-Glo ATP depletion luminescence. Potency, µM (top dose mostly 76.9 µM), usual class: inhibitors. actives 80% (n = 100)
CLK4 inh-1 – CLK4 kinase inhibition, SAR round 2; Potency, µM (series often up to 76.9 µM), most hits filed as inhibitors; recombinant Clk4, Kinase-Glo ATP luminescence, 4.5 h; shares compounds with NTMT1 inhibitor; actives 90% (n = 90)
CLK4 inh-2 – inhibitors of human CLK4 kinase, SAR round 2; shares compounds with NTMT1 inhibitor; Reaction Biology kinase assay, 10 uM ATP; Potency, µM, usual class: inhibitors; actives 100% (n = 65); AID 504421; calls by dose curve
DYRK1A inh-2 – blocks human DYRK1A kinase in radiometric assay. Reaction Biology kinase assay, 10 uM ATP. shares compounds with NTMT1 inhibitor. AID 504424. actives 90% (n = 65). Potency, µM, most hits filed as inhibitors;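 active = compounds that showed inhibition of Dyrk1a and received a fitted potency; inactive = compounds that showed no inhibition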
CLK2 RBC – CLK2 kinase inhibition | Reaction Biology kinase assay, 10 uM ATP | Potency, µM, actives largely listed as inhibitors | AID 504427 | actives 90% (n = 65) | shares compounds with NTMT1 inhibitor;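 active = compound that inhibits Clk2 kinase in the dose series, with an IC50 potency reported; inactive = no inhibition seen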
CLK3 RBC – blocks human CLK3 kinase activity. shares compounds with NTMT1 inhibitor. recombinant CLK3 kinase assay, 10 uM ATP. Potency, µM, usual class: inhibitors. actives 40% (n = 65). AID 504428;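 active = compounds that inhibited Clk3 enough in the ten-dose series to give a half-maximal potency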
DYRK1B inh – inhibitors of human Dyrk1b kinase. actives 80% (n = 65). shares compounds with NTMT1 inhibitor. Recombinant Dyrk1b kinase assay, 10 uM ATP. Potency, µM, actives largely listed as inhibitors;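 active = compounds whose dose response shows an inhibitor phenotype against the kinase Dyrk1b; inactive = compounds showing no inhibitor phenotype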
CLK1 inh – CLK1 kinase inhibition | actives 90% (n = 65) | shares compounds with NTMT1 inhibitor | Potency, µM, actives largely listed as inhibitors | recombinant Clk1 kinase assay, 10 uM ATP | AID 504430;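 active = compounds that block the splicing kinase Clk1 enough to give a fitted half-inhibition concentration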
NNMT counter – human NNMT inhibition, NTMT1 counter-screen; shares compounds with NTMT1 inhibitor; NNMT MTase-Glo luminescence, SAH detection; Potency, µM (titrated, usually from 57.1 µM), hits mostly inhibitors; actives 10% (n = 120)
A number is an active result; 0 = inactive; ? = inconclusive; - = no result given; ! = not confirmed by another sample. Many of the other results were omitted from the sample, so hits are more common in it than they were. Unless noted, calls come from the whole dose curve; as a rule, active = well fitted curve in the direction sought with a large enough effect; inconclusive = small, poorly fitted or top-dose-only effect, or another doubt; inactive = no such curve, though single readings can be large; an effect the other way counts as inactive or inconclusive.

SMILES	NTMT1 inhibitor	p53null 32C kill	OvCa metastasis	p53null 39C kill	others
C=CC(=O)N[C@H]1CCOC[C@H]1Nc1ncc2cc(-c3c(Cl)c(OC)cc(OC)c3Cl)ccc2n1	0	-	-	-
CCN(Cc1cccs1)c1ncnc2ccc(-c3ccc4c(c3)OCO4)cc12	?	-	-	-	DYRK1A inh-1=0.164µM;CLK4 inh-2=0.014;DYRK1A inh-2=0.038µM;CLK2 RBC=0.447µM;CLK3 RBC=6.17µM;DYRK1B inh=0.231µM;CLK1 inh=0.014µM
CSc1ccc(C(=O)/C=C/c2cc(C)c(OC(C)(C)C(=O)O)c(C)c2)cc1	0	-	-	-
Cc1nc(CN(C)c2ncnc3cc(-c4ccc5c(c4)OCO5)ccc23)cs1	?	-	-	-	DYRK1A inh-1=9.2µM;CLK4 inh-2=15;DYRK1A inh-2=0;CLK2 RBC=0;CLK3 RBC=0;DYRK1B inh=0;CLK1 inh=0
CCN(C(=O)c1ccccc1OC)c1cc2c(cc1N1CCNC[C@H]1C)n(C)c(=O)n2C	0	-	-	-
O=C(O)c1ccc2c(c1)nc(Nc1cccc(Cl)c1)c1ccncc12	14.1µM!	-	0	-	NNMT counter=?
COc1cc(CCc2ccc(OCC=C(C)C)cc2)cc(OC)c1OC	0	-	-	-	NNMT counter=0
Cc1nc(CCN(C)c2ncnc3ccc(-c4ccc5c(c4)OCO5)cc23)cs1	?	-	-	-	CLK4 inh-1=0.082µM
O=C(Nc1ccc(S(=O)(=O)C(F)(F)F)cc1)C1=CCN(c2ncccc2C(F)(F)F)CC1	0	-	-	-	NNMT counter=0
CN1C(=O)CC[C@H]1c1cccnc1	0	-	-	-
COc1c(C)c(C(=O)c2ccc(N)c(C(=O)O)c2)n2ccccc12	0	-	-	-	NNMT counter=0
CCCn1c(C)nc2c(NCCN(CC)CC)nc(C)nc21	0	-	-	-
Cc1nc(CNc2ncnc3ccc(-c4ccoc4)cc23)cs1	?	-	-	-	DYRK1A inh-1=3.7µM
CCOC(=O)c1cc2c(C)nn(-c3ccccc3)c2s1	-	0	-	0
